Laboratory results published in the supplement of paper PMC8728848.
This excerpt belongs to a sample that is enriched for the strongest signals.

How the values were obtained:
Experiment in all cases: glycan array binding signal (z-score within array); higher = stronger binding
Details in all cases: glycan notation: IUPAC condensed, linker removed
[1] = target: Fuc(a1-2)[Gal(a1-3)]Gal(b1-4)Glc
Summary of the method: (§1)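 Negative Z-scores can be read as non-binding. The Z-score is calculated within each array and then averaged across arrays of one protein sequence at different concentrations or buffers and across linkers. Arrays, 3228 in all, were curated from the Consortium for Functional Glycomics database and kept only where the protein sequence was available.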

[2] = target: Fuc(a1-2)[Gal(a1-3)]Gal(b1-4)[Fuc(a1-3)]GlcNAc
Summary of the method: as §1

[3] = target: Fuc(a1-2)[GalNAc(a1-3)]Gal
Summary of the method: as §1

[4] = target: Fuc(a1-2)[GalNAc(a1-3)]Gal(b1-3)GlcNAc
Summary of the method: as §1

[5] = target: Fuc(a1-3)[Gal(b1-4)]GlcNAc(b1-2)Man(a1-6)[Gal(b1-4)GlcNAc(b1-2)Man(a1-3)]Man(b1-4)GlcNAc(b1-4)GlcNAc
Summary of the method: as §1

[6] = target: Fuc(a1-3)[Gal(b1-4)]GlcNAc(b1-3)Gal(b1-3)[Fuc(a1-4)]GlcNAc
Summary of the method: as §1

[7] = target: Fuc(a1-3)[Gal(b1-4)]GlcNAc6S
Summary of the method: as §1

[8] = target: Fuc(b1-3)GlcNAc
Summary of the method: as §1

[9] = target: Gal(a1-3)Gal(b1-3)GlcNAc
Summary of the method: as §1

[10] = target: Gal(a1-3)Gal(b1-4)GlcNAc
Summary of the method: as §1

[11] = target: Gal(b1-2)Gal
Summary of the method: as §1

[12] = target: Gal(b1-3)Gal
Summary of the method: as §1

[13] = target: Gal(b1-3)GlcNAc
Summary of the method: as §1

[14] = target: Gal(b1-3)GlcNAc(b1-2)Man(a1-3)[Gal(b1-3)GlcNAc(b1-2)Man(a1-6)]Man(b1-4)GlcNAc(b1-4)GlcNAc
Summary of the method: as §1

[15] = target: Gal(b1-4)GlcNAc(b1-3)Gal(b1-4)Glc
Summary of the method: as §1

[16] = target: Gal3S(b1-3)[Fuc(a1-4)]GlcNAc
Summary of the method: as §1

[17] = target: Gal6S(b1-4)Glc
Summary of the method: as §1

[18] = target: GalNAc(a1-3)GalNAc
Summary of the method: as §1

[19] = target: GlcNAc(b1-3)GalNAc
Summary of the method: as §1

[20] = target: GlcNAc(b1-3)[GlcNAc(b1-6)]Gal(b1-4)GlcNAc
Summary of the method: as §1

[21] = target: GlcNAc(b1-6)Gal(b1-4)GlcNAc
Summary of the method: as §1

[22] = target: Neu5Ac(a2-3)Gal(b1-3)GalNAc(b1-3)Gal(b1-4)GlcNAc
Summary of the method: as §1

[23] = target: Neu5Ac(a2-3)Gal(b1-3)GlcNAc
Summary of the method: as §1

[24] = target: Neu5Ac(a2-3)Gal(b1-3)GlcNAc(b1-3)Gal(b1-3)GlcNAc
Summary of the method: as §1

[25] = target: Neu5Ac(a2-3)Gal(b1-3)[Fuc(a1-4)]GlcNAc(b1-3)Gal(b1-4)[Fuc(a1-3)]GlcNAc
Summary of the method: as §1

[26] = target: Neu5Ac(a2-3)Gal(b1-3)[Neu5Ac(a2-3)Gal(b1-4)]GlcNAc
Summary of the method: as §1

[27] = target: Neu5Ac(a2-3)Gal(b1-3)[Neu5Ac(a2-6)]GalNAc
Summary of the method: as §1

[28] = target: Neu5Ac(a2-3)Gal(b1-4)GlcNAc6S
Summary of the method: as §1

[29] = target: Neu5Ac(a2-3)Gal(b1-4)[Fuc(a1-3)]GlcNAc(b1-3)Gal
Summary of the method: as §1

[30] = target: Neu5Ac(a2-3)Gal(b1-4)[Fuc(a1-3)]GlcNAc6S
Summary of the method: as §1

[31] = target: Neu5Ac(a2-3)GalNAc(b1-4)GlcNAc
Summary of the method: as §1

[32] = target: Neu5Ac(a2-6)Gal(b1-4)GlcNAc(b1-2)Man(a1-3)[GlcNAc(b1-2)Man(b1-4)GlcNAc(b1-2)Man(a1-6)]Man(b1-4)GlcNAc(b1-4)GlcNAc
Summary of the method: as §1

[33] = target: Neu5Ac(a2-6)GalNAc(b1-4)GlcNAc
Summary of the method: as §1

[34] = target: Neu5Gc(a2-3)Gal(b1-3)[Fuc(a1-4)]GlcNAc
Summary of the method: as §1

[35] = target: Neu5Gc(b2-6)Gal(b1-4)GlcNAc
Summary of the method: as §1

B1: MCL (Mus musculus), Q9Z2H6 (protein)
chain: MWLEESQMKSKGTRHPQLIPCVFAVVSISFLSACFISTCLVTHHYFLRWTRGSVVKLSDYHTRVTCIREEPQPGATGGTWTCCPVSWRAFQSNCYFPLNDNQTWHESERNCSGMSSHLVTINTEAEQNFVTQLLDKRFSYFLGLADENVEGQWQWVDKTPFNPHTVFWEKGESNDFMEEDCVVLVHVHEKWVWNDFPCHFEVRRICKLPGITFNWKPSK
- glycan array binding signal (z-score) [1]: -0.321
- glycan array binding signal (z-score) [2]: 0.241
- glycan array binding signal (z-score) [3]: -0.254
- glycan array binding signal (z-score) [4]: 0.999
- glycan array binding signal (z-score) [5]: 5.26
- glycan array binding signal (z-score) [6]: 0.601
- glycan array binding signal (z-score) [7]: -0.78
- glycan array binding signal (z-score) [8]: -0.475
- glycan array binding signal (z-score) [9]: 2.63
- glycan array binding signal (z-score) [10]: 3.06
- glycan array binding signal (z-score) [11]: -0.362
- glycan array binding signal (z-score) [12]: -0.472
- glycan array binding signal (z-score) [13]: 0.168
- glycan array binding signal (z-score) [14]: -0.92
- glycan array binding signal (z-score) [15]: 0.482
- glycan array binding signal (z-score) [16]: 0.263
- glycan array binding signal (z-score) [17]: 0.143
- glycan array binding signal (z-score) [18]: -0.708
- glycan array binding signal (z-score) [19]: 0.005
- glycan array binding signal (z-score) [20]: -0.357
- glycan array binding signal (z-score) [21]: -0.735
- glycan array binding signal (z-score) [22]: -0.471
- glycan array binding signal (z-score) [23]: 0.527
- glycan array binding signal (z-score) [24]: 0.595
- glycan array binding signal (z-score) [25]: -0.245
- glycan array binding signal (z-score) [26]: 2.08
- glycan array binding signal (z-score) [27]: 0.696
- glycan array binding signal (z-score) [28]: -0.011
- glycan array binding signal (z-score) [29]: -0.251
- glycan array binding signal (z-score) [30]: 0.138
- glycan array binding signal (z-score) [31]: -1.14
- glycan array binding signal (z-score) [32]: 2.17
- glycan array binding signal (z-score) [33]: -0.814
- glycan array binding signal (z-score) [34]: -0.827
- glycan array binding signal (z-score) [35]: 0.767
